# Values joined by “and” are separate entries in the source; they are usually repeats but may differ in a detail not shown here. Identical values can stand only once. About 83,000 compounds went through this panel and 20% of them were active in at least one assay; those are over-represented in the sample as a whole.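 The endpoint reported here, percent growth, reads 100 for growth as untreated, 0 for no net growth and -100 for all cells dead.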 Active and inactive are the calls of the source. How the source made its calls: active means growth percent below 10; inactive means the rest.
# What was measured:
# Assay in all cases: NCI-60 one-dose screen, 48 h (100 = growth as untreated, 0 = no growth, -100 = all killed)
# Conditions in all cases: 10 µM unless noted
# HCT-15 colon = system: HCT-15 colon
# HT29 colon = system: HT29 colon
# SNB-75 CNS = system: SNB-75 CNS
# SNB-19 CNS = system: SNB-19 CNS
# U251 CNS = system: U251 CNS
# PC-3 prostate = system: PC-3 prostate
# SK-MEL-5 melanoma = system: SK-MEL-5 melanoma
# UACC-62 melanoma = system: UACC-62 melanoma
# SK-MEL-28 melanoma = system: SK-MEL-28 melanoma
# SK-MEL-2 melanoma = system: SK-MEL-2 melanoma
# EKVX NSCLC = system: EKVX NSCLC
# SN12C renal = system: SN12C renal
# UO-31 renal = system: UO-31 renal
# TK-10 renal = system: TK-10 renal
# ACHN renal = system: ACHN renal
# CAKI-1 renal = system: CAKI-1 renal
# CCRF-CEM leukemia = system: CCRF-CEM leukemia
# MOLT-4 leukemia = system: MOLT-4 leukemia
# LOX IMVI melanoma = system: LOX IMVI melanoma
# A498 renal = system: A498 renal
Structure (SMILES),growth (HCT-15 colon),growth (HT29 colon),growth (SNB-75 CNS),growth (SNB-19 CNS),growth (U251 CNS),growth (PC-3 prostate),growth (SK-MEL-5 melanoma),growth (UACC-62 melanoma),growth (SK-MEL-28 melanoma),growth (SK-MEL-2 melanoma),growth (EKVX NSCLC),growth (SN12C renal),growth (UO-31 renal),growth (TK-10 renal),growth (ACHN renal),growth (CAKI-1 renal),growth (CCRF-CEM leukemia),growth (MOLT-4 leukemia),growth (LOX IMVI melanoma),growth (A498 renal)
O=C(O)CSCc1nc2ccccc2[nH]1,112% (inactive),103% (inactive),88.7% (inactive),97.4% (inactive),109% (inactive),95.5% (inactive),108% (inactive),93.9% (inactive),105% (inactive),105% (inactive),117% (inactive),93.1% (inactive),93.3% (inactive),121% (inactive),99.8% (inactive),107% (inactive),93.7% (inactive),99.5% (inactive),,
Cc1cc(C)c(N)c(Br)c1,106% (inactive) and 95.4% (inactive),102% (inactive) and 90.4% (inactive),83.3% (inactive) and 74.5% (inactive),107% (inactive) and 94.7% (inactive),105% (inactive) and 104% (inactive),102% (inactive) and 91.9% (inactive),103% (inactive) and 96.3% (inactive),108% (inactive) and 94.5% (inactive),,96.9% (inactive) and 99.3% (inactive),110% (inactive) and 97.1% (inactive),110% (inactive) and 101% (inactive),92.3% (inactive) and 87.9% (inactive),108% (inactive) and 112% (inactive),106% (inactive) and 95.4% (inactive),91.4% (inactive) and 74.5% (inactive),97.4% (inactive) and 90.1% (inactive),106% (inactive) and 111% (inactive),106% (inactive) and 96.4% (inactive),134% (inactive) and 88.8% (inactive)
O[C@H](c1cc(C(F)(F)F)nc2c(C(F)(F)F)cccc12)[C@@H]1CCCCN1,70.8% (inactive) and 82.5% (inactive),47.5% (inactive),29.7% (inactive) and 46.3% (inactive),60.1% (inactive) and 65.9% (inactive),42.6% (inactive) and 45.9% (inactive),42.7% (inactive) and 45% (inactive),84.9% (inactive) and 74.2% (inactive),70.5% (inactive) and 67.8% (inactive),,73.6% (inactive) and 52.5% (inactive),65.5% (inactive) and 82.8% (inactive),65.9% (inactive) and 55.1% (inactive),50.5% (inactive) and 31.7% (inactive),56.9% (inactive) and 63.8% (inactive),40.1% (inactive) and 45.8% (inactive),72.7% (inactive) and 50.9% (inactive),,32.7% (inactive),11.6% (inactive) and 7.96% (active),67% (inactive) and 52% (inactive)
S=C(S)N1CCCC1,107% (inactive),76.7% (inactive) and 22.4% (inactive),113% (inactive) and 89% (inactive),99.1% (inactive) and 100% (inactive),,84.7% (inactive) and 82.8% (inactive),79.7% (inactive) and 67.8% (inactive),90.9% (inactive) and 105% (inactive),95.1% (inactive) and 107% (inactive),98% (inactive) and 99.7% (inactive),114% (inactive) and 99% (inactive),96.4% (inactive) and 109% (inactive),88.3% (inactive) and 76.4% (inactive),96.5% (inactive) and 96.3% (inactive),125% (inactive) and 110% (inactive),124% (inactive),65.5% (inactive) and 70.7% (inactive),,108% (inactive) and 90.2% (inactive),72.5% (inactive) and 102% (inactive)
C=C1C(=O)O[C@H]2[C@H]1CC/C(COC(=O)NC1CCC(O)CC1)=C\CC[C@@]1(C)O[C@@H]21 (stereo partly specified),92.2% (inactive) and 85.3% (inactive),60% (inactive) and 43.7% (inactive),71% (inactive) and 71.7% (inactive),100% (inactive) and 99.5% (inactive),91.8% (inactive) and 88.3% (inactive),95.5% (inactive) and 90.6% (inactive),,,,91.2% (inactive) and 86.1% (inactive),72.8% (inactive) and 67.5% (inactive),,78.9% (inactive) and 70.1% (inactive),75.2% (inactive) and 71.5% (inactive),54.3% (inactive) and 45% (inactive),70.3% (inactive) and 64% (inactive),16.1% (inactive) and 12.7% (inactive),69.5% (inactive) and 63.2% (inactive),90.3% (inactive) and 86.9% (inactive),105% (inactive) and 101% (inactive)
CNC(=O)c1ccc(C)c(-n2c(C)cc(OCc3ccc(F)cc3F)c(Br)c2=O)c1,91% (inactive) and 97.1% (inactive),56.4% (inactive) and 76.5% (inactive),63.3% (inactive) and 86.1% (inactive),75.8% (inactive) and 91.1% (inactive),80.1% (inactive) and 78.6% (inactive),74.8% (inactive) and 66.5% (inactive),56.4% (inactive) and 87.9% (inactive),56.5% (inactive) and 73.4% (inactive),,89.3% (inactive),78.7% (inactive) and 87.7% (inactive),,52.5% (inactive) and 71.8% (inactive),74.6% (inactive) and 102% (inactive),68.6% (inactive) and 88.2% (inactive),62.9% (inactive) and 79.1% (inactive),77.4% (inactive) and 89.1% (inactive),78.8% (inactive) and 91.8% (inactive),83.2% (inactive) and 93.6% (inactive),78.7% (inactive)
CNc1ccc2nc3ccc(=[N+](C)C)cc-3sc2c1,17.2% (inactive) and 9.61% (active),9.87% (active) and 38.1% (inactive),-53.5% (active),1.89% (active) and -5.26% (active),,1.57% (active) and 1.01% (active),-97% (active) and -61.1% (active),4.52% (active) and -3.38% (active),-31.3% (active) and 27.9% (inactive),4.78% (active) and 4.79% (active),40.9% (inactive) and 44.1% (inactive),-22% (active) and -62.5% (active),26.7% (inactive) and 33.7% (inactive),-3.64% (active) and 17.3% (inactive),14.6% (inactive) and -27.6% (active),11.2% (inactive) and 4.64% (active),9.67% (active) and 11.8% (inactive),-8.79% (active) and 12.2% (inactive),-57.5% (active) and -44.1% (active),
CCOC(=O)c1sc(N)nc1-c1ccccc1,97.3% (inactive),96.8% (inactive),94.7% (inactive),109% (inactive),,98% (inactive),100% (inactive),112% (inactive),109% (inactive),95.9% (inactive),,104% (inactive),85.4% (inactive),99% (inactive),93.7% (inactive),103% (inactive),97.7% (inactive),96.1% (inactive),95.5% (inactive),
O=C(Nc1ccc(Br)cc1)c1cc(Br)ccc1O,15.2% (inactive) and 15.6% (inactive),92.1% (inactive) and 36.7% (inactive),-10.1% (active) and 49.2% (inactive),22.1% (inactive) and 23.1% (inactive),,5.68% (active) and 3.31% (active),-65.5% (active) and -83.1% (active),3.77% (active) and -27.9% (active),27% (inactive) and 16.4% (inactive),-30.5% (active) and 13.2% (inactive),11% (inactive) and 13.6% (inactive),6.5% (active) and -10.3% (active),-12.3% (active) and 0.207% (active),9.29% (active) and 1.36% (active),9.36% (active) and -2.71% (active),5.39% (active) and 10.4% (inactive),23.4% (inactive) and 3.66% (active),17.4% (inactive) and -33.2% (active),2.39% (active) and 8.77% (active),-12.7% (active) and -34.6% (active)

# — PubChem BioAssay (NCI)
